Test results from ChEMBL document CHEMBL1961873, “Compounds: GSK PKIS; Assays: Nanosyn kinase panel” (2012).
Values joined by “and” are separate entries in the source; they are usually repeats but may differ in a detail not shown here. Equal values may be shown once.

Target: Tyrosine-protein kinase FRK (Homo sapiens) (UniProt P42685)
Settings: at 0.1 µM

Chain of Tyrosine-protein kinase FRK (Homo sapiens) (P42685 whole entry): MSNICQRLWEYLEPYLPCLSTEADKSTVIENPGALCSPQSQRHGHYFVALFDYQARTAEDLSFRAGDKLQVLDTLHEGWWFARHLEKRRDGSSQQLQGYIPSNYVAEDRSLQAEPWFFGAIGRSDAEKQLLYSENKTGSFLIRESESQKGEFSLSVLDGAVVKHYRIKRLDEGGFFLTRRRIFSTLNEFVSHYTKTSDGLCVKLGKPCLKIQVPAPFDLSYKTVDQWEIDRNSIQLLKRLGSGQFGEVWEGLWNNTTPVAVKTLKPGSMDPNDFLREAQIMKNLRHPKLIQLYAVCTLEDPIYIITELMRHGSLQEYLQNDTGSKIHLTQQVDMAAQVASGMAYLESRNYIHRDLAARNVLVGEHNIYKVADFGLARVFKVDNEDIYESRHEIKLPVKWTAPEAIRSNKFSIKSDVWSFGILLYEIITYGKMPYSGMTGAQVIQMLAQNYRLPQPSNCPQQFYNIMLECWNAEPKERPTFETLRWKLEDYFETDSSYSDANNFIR

Row | Structure (SMILES) | inhibition
1 | O=C1Nc2ccccc2/C1=C1\CCc2cc(O)ccc21 | 2.6%
2 | Nc1nccc(-c2c(-c3ccc(F)cc3)ncn2C2CCNCC2)n1 | 0.53% and 0.26%
3 | COc1cc(N2CCN(C(C)C)CC2)ccc1Nc1nc(Nc2cccc(F)c2C(=O)O)c2cc[nH]c2n1 | 4.04%
4 | CN(c1ccc(NC(=O)NCCN2CCOCC2)cc1)c1ccnc(Nc2ccc(CS(C)(=O)=O)cc2)n1 | 1.69%
5 | N#Cc1cccc(Nc2ncc(-c3ccccc3)o2)c1 | 0.92%
6 | O=C(O[C@H]1CN[C@H](C#Cc2cc3ncnc(Nc4ccc5c(cnn5Cc5ccccc5)c4)c3s2)C1)N1CCOCC1 | 0.07%
7 | CNC(=O)c1sc(-n2cnc3cc(OC)c(OC)cc32)cc1OCc1ccccc1C(F)(F)F | 1.48%
8 | c1cnn2ncc(-c3ccnc(NCCCN4CCOCC4)n3)c2c1 | 0.16%
9 | COc1ccccc1-c1cc(/C=C2\C(=O)Nc3ncc(Br)cc32)cc(Br)c1O | 0.6%
10 | CS(=O)(=O)CCNCc1ccc(-c2ccc3ncnc(Nc4ccc(OCc5ccccc5)cc4)c3c2)o1 | 0.38%
11 | Fc1ccc(Nc2nccc(-c3c(-c4ccc(C(F)(F)F)cc4)nn4ncccc34)n2)cc1F | 0.45%
12 | NC(=O)c1ccc2c(-c3ccnc(NCCCO)n3)c(-c3ccc(F)cc3)nn2c1 | 4.1%
13 | COC(=O)Nc1nc2ccc(Oc3ccc(NC(=O)Nc4cc(C(F)(F)F)ccc4F)cc3)cc2s1 | 0.62%
14 | CS(=O)(=O)CCNCc1ccoc1-c1ccc2ncnc(Nc3ccc(OCc4ccccc4)cc3)c2c1 | -0.85%
15 | COc1cccc(-n2ncc3c(N/N=C/c4ccc(C(=O)NCCN(C)C)cc4)ncnc32)c1 | 3.91%

Target: Tyrosine-protein kinase FRK (Homo sapiens) (UniProt P42685)
Settings: at 1 µM

Row | Structure (SMILES) | inhibition
16 | Cc1nnc(-c2cccc(-c3ccc(C(=O)NCC4CC4)cc3)c2)o1 | 3.45%
17 | N#Cc1ccc2c(-c3ccnc(NC4CC4)n3)c(-c3ccc(F)cc3)nn2c1 | 0.3%
18 | O=C(O[C@H]1CN[C@H](C#Cc2cc3ncnc(Nc4ccc(OCc5cccc(F)c5)c(Cl)c4)c3s2)C1)N1CCOCC1 | 2.3%
19 | COc1c(C(N)=O)cc(-c2ccc(Cl)cc2)cc1-c1ccc(S(N)(=O)=O)cc1 | 3.5%
20 | Cc1ccc(-c2cc3c(NC(=O)C4CC4)ncnc3o2)cc1 | 0.91%
21 | COc1cccc(Nc2nccc(-c3cnn4ncccc34)n2)c1 | 4.45%
22 | NS(=O)(=O)c1cccc(N/C=C2\C(=O)Nc3ccccc32)c1 | 5.58%
23 | c1ccc(-c2n[nH]cc2-c2ccnc(-c3ccc(OCCn4ccnc4)cc3)c2)nc1 | 2.79%
24 | CS(=O)(=O)Nc1ccc(-c2ccc3c(NC(=O)C4CC4)n[nH]c3c2)cc1 | 1.03%
25 | CCOc1ccc2c(-c3ccnc(Nc4cc(OC)cc(C(F)(F)F)c4)n3)cnn2n1 | -0.61%
26 | COC(=O)Nc1nc2cc(Oc3ccc(NC(=O)Nc4ccccc4)cc3)ccc2[nH]1 | 1.93%
27 | CCS(=O)(=O)c1ccc(OC)c(Nc2ncc(-c3cccc(F)c3)o2)c1 | 46.4%
28 | CC(C)c1ccc(-c2cc(-c3c[nH]nc3-c3ccccn3)ccn2)cc1 | -0.88%
29 | CN1CCN(Cc2ccc(-c3cc4ncnc(Nc5ccc(OCc6cccc(F)c6)c(Cl)c5)c4s3)o2)CC1 | 3.13% and 4.91%
30 | NS(=O)(=O)c1ccc(N/N=C2\C(=O)Nc3cccc(CCc4ccncc4)c32)cc1 | -0.31%
31 | Cc1cc(O)cc(C)c1/C=C/c1cncc(C(N)=O)c1 | 14.2%

Row | Structure (SMILES) | inhibition
32 | O=C1Nc2ccccc2/C1=C1\CCc2cc(O)ccc21 | 3.64%
33 | Nc1nccc(-c2c(-c3ccc(F)cc3)ncn2C2CCNCC2)n1 | 1.84% and 3.88%
34 | COc1cc(N2CCN(C(C)C)CC2)ccc1Nc1nc(Nc2cccc(F)c2C(=O)O)c2cc[nH]c2n1 | 4.07%
35 | CN(c1ccc(NC(=O)NCCN2CCOCC2)cc1)c1ccnc(Nc2ccc(CS(C)(=O)=O)cc2)n1 | 0.89%
36 | N#Cc1cccc(Nc2ncc(-c3ccccc3)o2)c1 | 3.54%
37 | O=C(O[C@H]1CN[C@H](C#Cc2cc3ncnc(Nc4ccc5c(cnn5Cc5ccccc5)c4)c3s2)C1)N1CCOCC1 | -1.26%
38 | CNC(=O)c1sc(-n2cnc3cc(OC)c(OC)cc32)cc1OCc1ccccc1C(F)(F)F | 3.75%
39 | c1cnn2ncc(-c3ccnc(NCCCN4CCOCC4)n3)c2c1 | 0.39%
40 | COc1ccccc1-c1cc(/C=C2\C(=O)Nc3ncc(Br)cc32)cc(Br)c1O | 2.12%
41 | CS(=O)(=O)CCNCc1ccc(-c2ccc3ncnc(Nc4ccc(OCc5ccccc5)cc4)c3c2)o1 | 0.96%
42 | Fc1ccc(Nc2nccc(-c3c(-c4ccc(C(F)(F)F)cc4)nn4ncccc34)n2)cc1F | 0.39%
43 | NC(=O)c1ccc2c(-c3ccnc(NCCCO)n3)c(-c3ccc(F)cc3)nn2c1 | 3.97%
44 | COC(=O)Nc1nc2ccc(Oc3ccc(NC(=O)Nc4cc(C(F)(F)F)ccc4F)cc3)cc2s1 | 4.14%
45 | CS(=O)(=O)CCNCc1ccoc1-c1ccc2ncnc(Nc3ccc(OCc4ccccc4)cc3)c2c1 | 0.98%
46 | COc1cccc(-n2ncc3c(N/N=C/c4ccc(C(=O)NCCN(C)C)cc4)ncnc32)c1 | 12.2%
